One assay has as its target DMKN. The assay can be described thus: pooled miR-30 sensor sort-seq; sequence = guide strand. To be noted: shRNA.
For the sequence TTGGATTTAAAATTCTTCCAGA, the sensor-assay potency score (higher = more potent) was determined as 0.603. As for TCGAATGACATCTTCTGCCTGT, the sensor-assay potency score (higher = more potent) came out at 0.442. Still for that read-out and setting: under TTGTTGTCACCATTGCTGCCAC stands -0.584; under TTGTTGTTGTCACCATTGCTGC, -0.932; under TTCTGTTTGAAATCCTCCCAGA, -0.45. Same read-out and setting: as for TAGTTCTGATCGGCTCTGCCTG, the figure is -0.576; as for TTCCTCTCCGCTCTGCAGGGGG, -0.64. The same measure, in the same setting: under TGCCTGTCTGCCAATCTCGTGC stands -0.915.

In a further assay the target is DMRT3. Described as above. To be noted: shRNA.
Regarding TTGACACAAATGGACACCCATC, the sensor-assay potency score (higher = more potent) is -1.32. TACATTGACATTACACATGTTT displayed a sensor-assay potency score (higher = more potent) of -0.269. In the case of TAGACTCTCAGGTTCTGCGGAA, the sensor-assay potency score (higher = more potent) was -0.423. Take TTTGACACAAATGGACACCCAT: the sensor-assay potency score (higher = more potent) worked out at 0.206. Same read-out and setting: as for TACTCTTTGCCACATCTGGGGA, the figure is -0.96.

Sequence TTTGTCACTGAAGACCTCTGTA came in with a sensor-assay potency score (higher = more potent) of 0.155. Sequence TACATTAACCTGACAAAGCTTA yielded a sensor-assay potency score (higher = more potent) of 0.0811. In turn, TTTTTTAACACTTCAAGCGGCG yielded a sensor-assay potency score (higher = more potent) of -0.226. The same measure, in the same setting: under TTACTCTTTGCCACATCTGGGG stands -0.22. Same read-out and setting: as for TTGCAACAGAACCACTTCCTTT, the figure is -0.544; as for TTGTCTCTGAAAACTGTCCAAG, -0.806.

The next assay addresses DMRTC2. The assay is described as above. To be noted: shRNA.
Consider ACACATTTGTGACACTCGCAAG, for which the sensor-assay potency score (higher = more potent) is -1.72. Turning to TATCAGAGTTGAGTGTGTGCGG, the sensor-assay potency score (higher = more potent) is -0.137.

ATTTGTGACACTCGCAAGCCTG gave a sensor-assay potency score (higher = more potent) of -0.869.

The sequence TCAGAGTTGAGTGTGTGCGGGG came in with a sensor-assay potency score (higher = more potent) of -0.0492. Still for that read-out and setting: under TTTGTGACACTCGCAAGCCTGG stands -0.968; under ATATGCAGAGCAACAGAGGGGG, -0.319; under TATGCAGAGCAACAGAGGGGGC, -1.35. TTGTGACACTCGCAAGCCTGGA showed a sensor-assay potency score (higher = more potent) of -1.29. The same measure, in the same setting: under TTCTGAAGTGGTTGGGAGCTTT stands -0.576; under TCTGAGGGACCAGATGTCCGGG, -1.06; under TCAGTACTGGGTGAGATCCTGG, -0.163. In turn, TAGCTGAAGAGGGTCTGGGGTG had a sensor-assay potency score (higher = more potent) of -1.25.

The target in a further assay is DMXL1. The description is as above. As to conditions: shRNA.
TTGTTTCTGAAAACACTGCTAT: the sensor-assay potency score (higher = more potent) came to 0.009. In turn, TACATTTCTAAATAGTATCTAC had a sensor-assay potency score (higher = more potent) of -0.076.

Consider TTTCTATTAATGGTAGATCTGG, for which the sensor-assay potency score (higher = more potent) was -0.715.

Take TAATTCTTGCTTTACCTCCAGG: the sensor-assay potency score (higher = more potent) is -0.447. On the same count and under the same terms, as for TTTTTCTGAACTTCCATCTGGA, the figure is 0.702; as for TTGACTGCTTTCACATTTGTTT, -0.678; as for ATTACTTACACATTCTACTTTA, -0.377. Still for that read-out and setting: under TTATTTGAAAATTAGGATGGGA stands 0.431; under TTTGTTTCTGAAAACACTGCTA, 0.164.

For the origin of these results see the OligoGym collection.
Further: reference of the scale not given here.
